Compound activity from PubChem BioAssay.
Only some compounds are listed: those with a hit (about 2% of all), similar ones and a draw of the others.
PREPL inhibitor = inhibits the human prolyl oligopeptidase-like enzyme. hit rate 0.68% among 320,000. Q4J6C6. recombinant PREPL, fluorescence polarization activity-based probe. inhibition, % at 5.96 µM;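 note: 0% = enzyme with DMSO and 100% = wells lacking enzyme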
LYPLA2 inh = counter-screen for PME1 inhibitors: inhibitors of human LYPLA2. inhibition, % at 5.9 µM. AID 2177. recombinant LYPLA2, FP-Rh probe fluorescence polarization. hit rate 0.38% among 320,000;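 active = inhibition above the screen-wide mean plus 3 SD, limit set per campaign, cut at about 26% in these data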;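 note: 0% = LYPLA2 with DMSO and 100% = wells lacking LYPLA2 enzyme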
GSTO1 counter = counter-screen for RBBP9 inhibitors: inhibitors of human GSTO1; P78417; recombinant GSTO1, activity-based probe fluorescence polarization; inhibition, % at 5.96 µM; hit rate 1.1% among 300,000; AID 1974;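 active = inhibition above the campaign mean inhibition plus 3 SD, cut at about 35% in these data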;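 note: 0% = GSTO1-1 with DMSO and 100% = wells lacking GSTO1-1 enzyme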
Target sequence (P78417 whole entry, looked up): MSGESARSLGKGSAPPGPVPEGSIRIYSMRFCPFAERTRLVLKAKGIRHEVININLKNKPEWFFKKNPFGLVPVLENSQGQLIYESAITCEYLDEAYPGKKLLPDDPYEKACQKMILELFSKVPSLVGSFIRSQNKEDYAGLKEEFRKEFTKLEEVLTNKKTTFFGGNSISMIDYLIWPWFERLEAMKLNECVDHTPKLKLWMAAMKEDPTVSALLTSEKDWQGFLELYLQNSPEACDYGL
PME-1 inh = blocks human protein phosphatase methylesterase 1; Q9Y570; recombinant PME-1, FP-Rh probe fluorescence polarization; inhibition, % at 5.9 µM; hit rate 0.53% among 320,000; AID 2130;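 active = inhibition above the campaign mean of all compounds plus 3 SD, cut at about 26% in these data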;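 note: competitive labeling of PME-1 active site by serine hydrolase directed probe; 0% = PME-1 with DMSO and 100% = wells lacking PME-1 enzyme; inhibitors block probe labeling so polarization falls and inhibition rises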
LYPLA1 counter = counter-screen for PME1 inhibitors: inhibitors of human LYPLA1; recombinant LYPLA1, FP-Rh probe fluorescence polarization; inhibition, % at 5.9 µM; hit rate 0.16% among 320,000; AID 2174;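 active = inhibition above the mean of all tested compounds plus 3 SD, set per campaign, cut at about 14% in these data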;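 note: inhibitors block serine hydrolase probe labeling of LYPLA1 so polarization falls; 0% = enzyme with DMSO and 100% = wells lacking LYPLA1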
Target sequence (O75608 whole entry, looked up): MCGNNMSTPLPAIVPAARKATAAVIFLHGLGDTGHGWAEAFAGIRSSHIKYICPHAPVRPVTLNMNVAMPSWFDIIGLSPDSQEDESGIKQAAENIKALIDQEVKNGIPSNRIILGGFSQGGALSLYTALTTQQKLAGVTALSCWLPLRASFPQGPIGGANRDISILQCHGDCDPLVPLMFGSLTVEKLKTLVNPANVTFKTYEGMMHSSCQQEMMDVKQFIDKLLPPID
Fam108B counter = blocks mouse Fam108B hydrolase in RBBP9 counter-screen | AID 1947 | inhibition, % at 9.51 µM | hit rate 0.33% among 300,000 | recombinant Fam108B, FP-Rh probe fluorescence polarization;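 active = inhibition above the screen mean inhibition plus 3 SD, computed separately per campaign, cut at about 18% in these data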;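 note: inhibitors lower polarization as less probe binds the enzyme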
GSTO1 inh conf = confirmation of human GSTO1 inhibitors; shares compounds with GSTO1 counter; recombinant GSTO1, probe fluorescence polarization; inhibition, % at 5.96 µM; hit rate 54% among 2,400;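 active = inhibition above the primary screen's cutoff, its mean inhibition plus 3 SD, cut at about 35% in these data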;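 note: loss of polarization as inhibitors block binding of rhodamine sulfonate ester activity probe; 0% = GSTO1 with DMSO and 100% = wells lacking GSTO1 enzyme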
LYPLA1 confirm = counter-screen for PME1 inhibitors: confirmation of human LYPLA1 inhibitors; shares compounds with LYPLA1 counter; recombinant LYPLA1, FP-Rh probe fluorescence polarization; inhibition, % at 5.9 µM; hit rate 69% among 480;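 active = mean inhibition across replicates above the hit cutoff set in the primary screen, cut at about 15% in these data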;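 note: loss of FP-Rh probe labeling of LYPLA1 seen as lower polarization; 0% = LYPLA1 with DMSO and 100% = wells lacking LYPLA1 enzyme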
PREPL inh cf = confirmation of human PREPL enzyme inhibitors | inhibition, % at 5.96 µM | shares compounds with PREPL inhibitor | hit rate 67% among 2,000 | recombinant PREPL, fluorescence polarization activity probe;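 note: 0% = protein with DMSO and 100% = wells lacking protein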
Active calls of the source: *; · = no result given. Cut-off read from the data, not from the text of the source, unless noted: active = inhibition above about 43%; inactive = the rest.

SMILES	PREPL inhibitor	LYPLA2 inh	GSTO1 counter	PME-1 inh	LYPLA1 counter	Fam108B counter	LYPLA1 confirm	others
CC(=O)C1=C(c2ccc(Br)cc2)C(=O)c2ccccc2C1=O	9	-4	39*	4	-3	9	·	GSTO1 inh conf=3
Cc1ccc(N=Cc2cccc(O)c2O)c(C)c1	56*	2	85*	24	-2	8	·	GSTO1 inh conf=3;PREPL inh cf=7
CNc1ccc(/C=C(\CCC(=O)O)c2nc3ccccc3s2)cc1[N+](=O)[O-]	24	11	25	25	16*	13	22*
O=S(=O)(Nc1ccc(-c2csc(-c3ccccc3)n2)cc1)c1ccc(F)cc1	-15	-46	-11	-46	-36	-29	·
O=C(NCC(=O)N1CCN(C/C=C/c2ccccc2)CC1)c1ccc(Br)cc1	20	·	·	·	·	·	·
C/C(=N\Nc1nc2ccccc2[nH]1)c1ccc2c(c1)OCCO2	18	2	1	-31	2	7	·
COn1c(-c2ccccc2)nc2ccc(Cl)cc21	2	-3	-1	3	50*	-1	-1
Cc1cnc(C(=O)OC(C(=O)Nc2cc(C(F)(F)F)ccc2Cl)c2ccccc2)cn1 (centres undefined)	-2	-9	-2	4	32*	2	0
Cc1ccc(C(=O)OCn2ncc(Cl)c(Cl)c2=O)cc1	11	-1	45*	-12	-4	-12	·	GSTO1 inh conf=46*
CCOc1ccc(C(=O)NC(=S)Nc2cccc(S(=O)(=O)NC3=NCCC3)c2)cc1	-10	6	-5	-3	-3	-2	·
C/C(=N\Nc1cccc2cccnc12)c1ccc[nH]1	14	-2	47*	6	2	8	·	GSTO1 inh conf=3
COc1ccc(S(=O)(=O)N2CCOCC2)cc1NC(=O)CN1CCN(C)CC1	-2	2	38*	3	3	2	·	GSTO1 inh conf=4
Cc1cc(OCC(=O)OCC(=O)N2CC(C)CC(C)C2)ccc1Cl (centres undefined)	16	6	·	0	-2	·	·
CC(C)CNC(=O)c1cccc(NC(=O)c2ccc3c(c2)C(=O)N(C)C3=O)c1	-11	15	7	3	26*	0	27*
Cc1cc(N2CCOCC2)nc2ccc(NC(=O)CCC(=O)N3CCCCC3)cc12	13	-2	-4	-4	1	4	·
S=C(Nc1ccc(N2CCOCC2)cc1)Nc1ccc2nc(-c3ccco3)c(-c3ccco3)nc2c1	46*	4	50*	51*	-3	18	·	GSTO1 inh conf=6;PREPL inh cf=22
O=C(N/N=C/c1ccccc1)c1ccc(CN2C(=O)c3cccc4cccc2c34)cc1	-6	-10	-20	-11	-8	-5	·
O=c1[nH]n2c(=O)c3c([nH]c2c1N=Nc1cccc(C(F)(F)F)c1)CCCC3	55*	1	3	71*	16*	9	15*	PREPL inh cf=62*
CN1CCN(C(=O)c2cc(C(C)(C)C)cc(C(C)(C)C)c2)CC1	11	2	-4	4	5	-2	·
CCN(CC)c1ccc(/C=N/NC(=O)Nc2ccccc2)cc1	2	1	12	12	0	6	·
Cc1c(NC(=O)c2cccc(NS(C)(=O)=O)c2)c(=O)n(-c2ccccc2)n1C	1	1	-7	5	-1	0	·
Cc1ccc(N2C(=O)c3cccc4c(C(=O)O)ccc(c34)C2=O)cc1	-7	8	-5	2	2	-4	·
COc1ccc(Oc2ccc(C(F)(F)F)cc2NC(=O)CC(CC(=O)O)c2ccccc2)cc1 (centres undefined)	-1	3	43*	-1	1	3	·	GSTO1 inh conf=2
COCc1cc(CN2CCCC2)c(O)c2ncccc12	8	6	-1	0	-3	5	·
Cc1ccccc1C(=O)Nc1cccc(C(=O)N/N=C/c2cc(Cl)cc([N+](=O)[O-])c2O)c1	29	10	8	10	-1	9	·
SMILES	PREPL inhibitor	LYPLA2 inh	GSTO1 counter	PME-1 inh	LYPLA1 counter	Fam108B counter	LYPLA1 confirm	others
Cc1ccc(-n2c(C)cc(/C=C3\SC(=O)NC3=O)c2C)cc1	-3	1	3	7	1	-1	·
C#CCOCCOCCOCCNc1nc(N2CCN(C(=O)[C@H](Cc3cc4ccccc4[nH]3)n3cc([C@@H](N)C(C)CC)nn3)CC2)nc(N2CCN(C(=O)[C@H](Cc3cc4ccccc4[nH]3)n3cc([C@@H](N)Cc4ccc(O)cc4)nn3)CC2)n1 (some centres undefined)	58*	-20	-5	-28	17*	-19	34*	PREPL inh cf=57*
CCOc1ccc(C2OC34CCCCC3C(C#N)(C#N)C2(C#N)C(=N)O4)cc1OC (centres undefined)	16	25	39*	21	21*	17	8	GSTO1 inh conf=15
COc1cc(C(=O)NC(=S)Nc2ccc3oc(=O)ccc3c2)cc(OC)c1OC	1	4	0	1	2	-5	·
Cc1ccc(C)c(S(=O)(=O)/N=C2\C=C(NS(=O)(=O)c3ccccc3)C(=O)c3ccccc32)c1	-7	-20	82*	5	-13	4	·	GSTO1 inh conf=48*
CC1=NN(c2ccc(N)cc2)C(=O)C1	6	4	50*	3	-1	5	·	GSTO1 inh conf=14
NC(=O)NC(=O)C(c1ccccc1)N1CCN(S(=O)(=O)Cc2ccccc2)CC1 (centres undefined)	9	3	·	-7	1	·	·
O=C(NC1CC1)c1c[nH]c2ccc(S(=O)(=O)Nc3cccc(C(F)(F)F)c3)cc2c1=O	-3	-8	-4	-1	14*	-2	6
COC/C=C/C1=CC2=CC(=O)C(C)(OC(=O)c3cnc4ccccc4n3)C(=O)C2=CO1 (centres undefined)	8	9	56*	15	22*	15	-2
CSc1nnc(-c2cc3c(s2)-c2ccccc2CC3)o1	7	-6	8	-5	-6	-4	·
Cc1ccsc1C1Nc2ccc3ncccc3c2C2=C1C(=O)CCC2 (centres undefined)	23	1	-1	16	28*	-1	31*
O=C(COC(=O)CNS(=O)(=O)c1cc(C(F)(F)F)ccc1Cl)NC1CC1	25	·	·	·	·	·	·
CN(C)S(=O)(=O)c1cccc(NC(=O)C2Cc3ccccc3CN2C(=O)c2ccco2)c1 (centres undefined)	0	-7	2	-7	-5	2	·
O=C(O)c1cccc(Cn2c(Cl)c(/C=N/NC(=O)c3ccccc3Cl)sc2=O)c1	-3	3	1	0	-1	2	·
